Screening data: PubChem, several laboratories
The list is not random: actives were taken first. Their share in the collection is about 5.7%.
rCAG binder-1 – molecules binding r(CAG) RNA repeats | AID 651821 | 1.3% of 370,000 active | inhibition, % at 3 µM | r(CAG) RNA repeat, TO-PRO-1 dye displacement fluorescence;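 active = inhibition above the plate cutoff, the mean of all test compounds on that plate plus 3 SD, cut at about 35% in these data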;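 note: higher means more dye released from RNA so lower well fluorescence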
MPTP inh – permeability transition pore inhibition | isolated mouse mitochondria, Ca2+ swelling absorbance, 30 min | 1.4% of 360,000 active | AID 602449 | inhibition, % at 10 µM;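 active = inhibition of 50% or more, scaled per plate between neutral and stimulator controls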
FAS TE block – blocks the thioesterase domain of human fatty acid synthase; 0.67% of 360,000 active; recombinant FAS-TE, OMFH fluorogenic substrate, fluorescence endpoint; inhibition, % at 15 µM; P49327;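 active = compounds whose normalised, plate-corrected inhibition of enzyme fluorescence in the single-dose primary screen is 50% or more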
Myeloid diff MLP – myeloid differentiation induction. calls only at 10 µM. 1% of 360,000 active. ER-HoxA9 myeloid progenitors, lysozyme-GFP differentiation, flow cytometry. AID 624256;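 active = normalized GFP-positive differentiation at or above the plate's own cutoff, the solvent-only control mean plus 3 SD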;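 note: cells exposed to compound for four days before flow analysis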
NR3A LBD binder – modulators (binders) of human NR3A ligand-binding domain | NR3A LBD differential scanning fluorimetry, Tm shift; 0% = protein alone, 100% = glycine-bound protein | 2.5% of 340,000 active | AID 1259313 | Tm shift relative to glycine control, % at 25 µM;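 active = melting temperature shift of at least 10% of the positive control shift, at one fixed dose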
Myeloid diff – compounds promoting myeloid differentiation; shares compounds with Myeloid diff MLP; ER-HoxA9 myeloid progenitors, GFP/Mac1 double-positive flow; calls only; 2% of 2,300 active;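 active = share of green or green-and-red cells above 9 and 9% in run 1 or 4 and 3% in run 2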
GFP autofluor – counter-screen for myeloid differentiation promoters: compound fluorescence; shares compounds with Myeloid diff MLP; fluorescence response, % (test concentration not listed); 7.4% of 2,300 active; ER-HoxA9 myeloid progenitors, no estrogen, GFP autofluorescence flow cytometry; vehicle wells 0%, positive control 100%;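 active = over 5% cells positive for green fluorescent reporter, or over 2% positive for both it and APC stain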
rCAG binder conf – r(CAG) RNA repeat binding, confirmation; shares compounds with rCAG binder-1; inhibition, % at 3 µM; 70% of 4,300 active; TO-PRO-1 dye displacement fluorescence; AID 652065;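 active = inhibition above a per-plate cutoff, the mean inhibition of sample wells plus 3 SD, cut at about 35% in these data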;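 note: loss of TO-PRO-1 fluorescence as compound displaces dye from 1x1 AA loop RNA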
DNA CAG counter – disrupts DNA CAG TO-PRO-1 complex, flagging rCAG hits; shares compounds with rCAG binder-1; d(CAG) DNA oligo TO-PRO-1 dye displacement, fluorescence; inhibition, % at 3 µM; 94% of 4,300 active;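 active = inhibition above its plate's cutoff, the mean test-well inhibition plus 3 SD, cut at about 4.8% in these data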;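 note: hits displace the dye from DNA and so lower well fluorescence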
dCAG dye DR – DNA CAG dye complex inhibition, dose response counter-screen | 20% of 250 active | DNA CAG/GTC duplex TO-PRO-1 dye displacement fluorescence | IC50, µM | shares compounds with rCAG binder-1; in the data active = IC50 below about 10 µM
dCAG DNA bind – inhibits DNA CAG/GTC TO-PRO-1 complex, rCAG binder counter-screen; IC50, µM; 80% of 30 active; d(CAG) DNA duplex TO-PRO-1 dye displacement, fluorescence; shares compounds with rCAG binder-1
rCAG binder-2 – r(CAG) repeat RNA binding, TO-PRO-1 displacement; shares compounds with rCAG binder-1; r(CAG) RNA TO-PRO-1 dye displacement, fluorescence; IC50, µM; 100% of 30 active; AID 720651
Hits are given with their value; n = inactive; x = not tested or not shown; + = active, no number. Unless noted, the rule behind the calls is not given here.

SMILES	rCAG binder-1	MPTP inh	FAS TE block	Myeloid diff MLP	NR3A LBD binder	Myeloid diff	GFP autofluor	others
O=c1c2ccccc2[nH]c(=S)n1-c1cccc(C(F)(F)F)c1	n	n	n	n	x	x	x
Cc1cccc(C(=O)NC(Oc2ccccc2)C(Cl)(Cl)Cl)c1 (stereo not drawn)	n	n	n	n	n	n	n
Cc1cc(/C=C2\C(=O)NC(=O)N(Cc3ccccc3)C2=O)c(C)n1-c1ccc(Cl)c(C(=O)O)c1	43	n	n	n	n	x	x	rCAG binder conf=65;DNA CAG counter=24
O[C@@H]1CCCN2CCc3c([nH]c4ccccc34)[C@H]12	n	n	n	n	n	x	x
O=C(/C=C/c1ccc2c(c1)OCO2)c1c(O)n(CCC2=CCCCC2)c(=O)[nH]c1=O	n	n	n	n	n	n	n
O=C(C(=O)N1CCOCC1)c1cn(Cc2c(F)cccc2Cl)c2ccccc12	n	n	n	n	n	x	x
CC1(C)C(c2ccccc2)=NC(c2cccnc2)N1O (stereo not drawn)	n	n	n	+	n	n	n
[Cl][Pt+2][Cl].[NH-]C1CCCCC1[NH-] (stereo not drawn)	n	n	n	n	n	x	x
C=C1C[C@]2(O)[C@@]3(C)CCC(=O)C(C)(C)C3=C(O)C(=O)[C@@]2(C)[C@@H]2C(=O)O[C@@](C)(C(=O)OC)C(=O)[C@@]12C	n	n	n	+	n	n	n
COc1ccc(NC(=O)c2cn(CCC#N)nc2-c2cccc([N+](=O)[O-])c2)cc1	n	n	n	n	n	x	x
CCOP(=O)(OCC)C(NC(=O)c1cccc(C)c1)C(Cl)(Cl)Cl (stereo not drawn)	n	n	n	n	n	x	x
O=C(N/N=C/c1c(O)n(Cc2ccc(F)cc2)c(=O)[nH]c1=O)c1ccccc1	n	n	n	n	n	x	x
O=C1NC(=O)N(Cc2ccccc2)C(=O)/C1=C\C=C\c1ccco1	55	n	n	n	n	x	x	rCAG binder conf=n;DNA CAG counter=6.5
COc1cc(OC)c(OC)cc1CN1CCN(C(=O)Cc2ccccc2)CC1	n	n	n	n	n	x	x
Cc1ccc(N2C(=O)NC(=O)/C(=C\C=C\c3ccco3)C2=O)cc1	n	n	n	n	n	x	x
Cc1cc(/C=C2\C(=O)NC(=O)N(Cc3ccco3)C2=O)c(C)n1-c1ccc(C(=O)O)cc1	n	n	n	n	n	x	x
CCCCCCn1c(O)c(C=Nc2ccccc2N2CCOCC2)c(=O)[nH]c1=S	n	n	n	n	n	n	n
O=c1c2ccccc2nc(/C=C/c2ccccc2O)n1-c1ccccc1O	n	n	n	+	x	n	58.9
Cn1c(=O)n(CC(=O)N2CCC3(CC2)OCCO3)c(=O)c2ccccc21	n	n	n	+	n	n	n
COC(=O)C1=C(c2cc3ccccc3s2)C[C@@H]2CC[C@H]1N2C(=O)NC1CCCCC1	n	n	n	n	n	+	n
N#CC1c2ccccc2-n2nncc2CN1S(=O)(=O)c1ccccc1 (stereo not drawn)	n	n	n	n	n	x	x
COC(=O)C1=C(c2ccc(F)cc2OCc2ccccc2)C[C@@H]2CC[C@H]1N2C(=O)NCc1ccc([N+](=O)[O-])cc1	n	n	n	n	n	x	x
O=C(N/N=C/c1c(O)n(C2CC2)c(=S)[nH]c1=O)c1ccccc1O	37.8	n	n	n	n	x	x	rCAG binder conf=n;DNA CAG counter=6.0
CC(=NCc1cccnc1)c1c(O)n(-c2ccccc2C)c(=O)[nH]c1=O	n	n	n	n	n	x	x
COCCOC(=O)c1c(N)n(Cc2ccco2)c2nc3ccccc3nc12	n	n	n	n	n	n	n
SMILES	rCAG binder-1	MPTP inh	FAS TE block	Myeloid diff MLP	NR3A LBD binder	Myeloid diff	GFP autofluor	others
N#CCCC#N	n	x	x	x	x	x	x
C=CCN1C(=O)C2(C(C(=O)OCC)=C(N)Oc3ccccc32)c2c1c1ccccc1oc2=O (stereo not drawn)	n	n	n	n	n	n	n
COc1ccc2c(c1OC)CN1CCc3cc4c(cc3C1C2)OCO4 (stereo not drawn)	n	n	n	n	n	n	n
COc1ccc(Oc2cc(NC(=O)c3nn(C)cc3[N+](=O)[O-])cc([N+](=O)[O-])c2)cc1	n	n	n	n	15.2	n	n
O=C1NC(=O)N(Cc2ccco2)C(=O)/C1=C/C=C/c1ccco1	50	n	n	n	n	x	x	rCAG binder conf=n;DNA CAG counter=14
CCc1ccc(N2C(=O)NC(=O)/C(=C\c3cccn3CCOc3ccc(C(C)C)cc3)C2=O)cc1	n	n	n	n	n	x	x
COC(=O)C1=C(c2cccc(C#N)c2)C[C@@H]2CC[C@H]1N2C(=O)NC(C)C	n	n	n	n	n	x	x
Nc1ccccc1N=Cc1c(O)n(CCC2=CCCCC2)c(=O)[nH]c1=O	n	n	n	n	n	x	x
COC(=O)[C@@H]1C[C@@]1(C)[C@@H](NP(=O)(c1ccccc1)c1ccccc1)c1ccccc1	n	n	n	n	n	x	x
COC(=O)C1=C(c2cccc(C#N)c2)C[C@@H]2CC[C@H]1N2C(=O)NC1CCCCC1	n	n	n	+	n	n	n
CNC(=S)N1CCN(CCN=Cc2c(O)n(-c3ccc(C)cc3)c(=S)[nH]c2=O)CC1	n	n	n	n	n	x	x
CC(=O)OC1CCC2(C)C3CCC4(C)C(OC(C)=O)CCC4C3C(C)C2(O)C1 (stereo not drawn)	n	n	n	n	n	x	x
Cc1ccc(/C=C2\C(=O)NC(=S)N(c3cccc(F)c3)C2=O)o1	45.4	n	n	n	n	x	x	rCAG binder conf=48.9;DNA CAG counter=19.9
CC(=O)OC1=CC[C@H]2[C@@H]3CC[C@H]4C[C@H](OC(C)=O)[C@@H](OC(C)=O)C[C@]4(C)[C@H]3CC[C@]12C	n	n	n	n	n	x	x
O=C(N/N=C/c1c(O)n(CCC2=CCCCC2)c(=O)[nH]c1=O)c1ccccc1	46	n	n	n	n	x	x	rCAG binder conf=40;DNA CAG counter=11
Cc1cccc(N=Nc2ccc(N(C)C)cc2)c1	n	n	n	n	n	x	x
